Active and inactive are the calls of the source. Unless noted, how the calls were made is not given here.
Legend:
[1] = compounds binding Alexa647 anti-His antibody – biochemical, small-molecule microarray, 635 nm fluorescence, artefact control for SMM control protein annotation, primary screen (AID 1128); conditions: higher = more signal;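 further: score merges feature fluorescence with signal-to-noise for each printed compound spot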
[2] = system: Human papillomavirus type 1a E7 protein (residues 1-88); assay: HPV1a E7 small-molecule binders, primary screen, biochemical, small-molecule microarray, residues 1-88, 635 nm (AID 1129); conditions: small-molecule microarray binding, fluorescence 635 nm; higher = more signal
[3] = target: Focal adhesion kinase 1 (Homo sapiens) (UniProt Q05397); assay: PTK2 protein binding on printed compound slides – biochemical, small-molecule microarray, 635/667 nm fluorescence, BSA, DTT, primary screen (AID 1130); conditions: 635 nm fluorescence, higher = more signal;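 further: composite of spot emission at 667 nm and signal to noise over triplicate slides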
Chain of Focal adhesion kinase 1 (Homo sapiens) (Q05397 whole entry, looked up): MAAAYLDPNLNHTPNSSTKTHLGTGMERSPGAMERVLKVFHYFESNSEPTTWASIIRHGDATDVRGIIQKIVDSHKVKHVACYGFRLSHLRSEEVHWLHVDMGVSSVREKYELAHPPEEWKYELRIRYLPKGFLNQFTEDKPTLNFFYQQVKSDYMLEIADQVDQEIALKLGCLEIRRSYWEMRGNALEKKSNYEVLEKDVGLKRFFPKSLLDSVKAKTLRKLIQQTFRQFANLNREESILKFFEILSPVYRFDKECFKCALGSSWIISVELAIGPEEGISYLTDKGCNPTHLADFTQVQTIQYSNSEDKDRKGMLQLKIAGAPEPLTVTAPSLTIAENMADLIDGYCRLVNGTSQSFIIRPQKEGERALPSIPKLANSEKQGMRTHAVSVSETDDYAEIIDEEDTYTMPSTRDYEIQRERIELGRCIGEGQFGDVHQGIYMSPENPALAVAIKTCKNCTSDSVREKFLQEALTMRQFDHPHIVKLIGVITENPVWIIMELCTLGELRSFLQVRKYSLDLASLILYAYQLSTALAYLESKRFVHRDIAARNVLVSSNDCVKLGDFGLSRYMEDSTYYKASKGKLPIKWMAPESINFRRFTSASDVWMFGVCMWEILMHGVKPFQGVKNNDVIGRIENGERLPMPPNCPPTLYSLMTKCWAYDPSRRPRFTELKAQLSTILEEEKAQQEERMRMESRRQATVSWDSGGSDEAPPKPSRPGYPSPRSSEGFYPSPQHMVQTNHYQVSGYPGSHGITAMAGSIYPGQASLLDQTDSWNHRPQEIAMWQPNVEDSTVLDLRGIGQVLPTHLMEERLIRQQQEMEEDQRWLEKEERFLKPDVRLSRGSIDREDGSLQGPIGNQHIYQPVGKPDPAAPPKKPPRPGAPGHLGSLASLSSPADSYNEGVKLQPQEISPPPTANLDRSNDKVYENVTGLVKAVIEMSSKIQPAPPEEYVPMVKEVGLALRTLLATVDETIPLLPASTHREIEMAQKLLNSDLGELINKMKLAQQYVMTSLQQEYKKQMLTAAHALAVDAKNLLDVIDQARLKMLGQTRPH

[4] = system: Fibrinogen (Alexa647-labelled); assay: Alexa647-fibrinogen binding to printed small molecules – biochemical, small-molecule microarray, 635/667 nm fluorescence, artefact control for SMM control-protein annotation, profiling panel (AID 1131); conditions: fibrinogen-A647 binding fluorescence, higher = more signal;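 further: z-score merges 667 nm fluorescence with per-spot signal-to-noise over triplicate slides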
[5] = target: Follistatin (Homo sapiens) (UniProt P19883); assay: FST protein binding to printed compounds – biochemical, small-molecule microarray, 635/667 nm fluorescence, primary screen (AID 1132); conditions: 635 nm fluorescence, higher = more signal
Chain of Follistatin (Homo sapiens) (P19883 whole entry, looked up): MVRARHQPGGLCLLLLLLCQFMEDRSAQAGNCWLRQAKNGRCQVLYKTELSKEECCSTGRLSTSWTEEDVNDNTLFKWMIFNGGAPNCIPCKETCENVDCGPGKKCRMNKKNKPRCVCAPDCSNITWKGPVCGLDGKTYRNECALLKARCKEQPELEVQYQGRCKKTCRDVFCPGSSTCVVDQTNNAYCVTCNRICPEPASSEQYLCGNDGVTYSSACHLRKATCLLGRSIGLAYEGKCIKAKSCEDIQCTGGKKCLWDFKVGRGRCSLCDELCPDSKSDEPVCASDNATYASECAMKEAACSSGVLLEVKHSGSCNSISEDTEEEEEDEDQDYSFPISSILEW

[6] = target: Fibroblast growth factor 2 (Homo sapiens) (UniProt P09038); assay: basic fibroblast growth factor binding to printed compounds – biochemical, small-molecule microarray, 635/667 nm fluorescence, primary screen (AID 1133); conditions: FGF2, fluorescence 635/667, higher = more signal
Chain of Fibroblast growth factor 2 (Homo sapiens) (P09038 whole entry, looked up): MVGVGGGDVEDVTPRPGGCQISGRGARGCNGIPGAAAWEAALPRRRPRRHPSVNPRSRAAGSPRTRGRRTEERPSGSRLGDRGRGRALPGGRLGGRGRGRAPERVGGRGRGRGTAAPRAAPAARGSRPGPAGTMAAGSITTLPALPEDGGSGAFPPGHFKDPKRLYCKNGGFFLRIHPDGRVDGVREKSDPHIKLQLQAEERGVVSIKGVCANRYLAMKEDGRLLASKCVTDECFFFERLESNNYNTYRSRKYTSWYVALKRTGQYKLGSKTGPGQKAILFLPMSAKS

[7] = JC-1 mitochondrial potential readout, lung cancer cells – cell-based, A549, JC-1 fluorescence, basal, 24 h, 100 nL, profiling panel (AID 1138); conditions: higher = more signal;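 further: A549 lung adenocarcinoma cells under basal conditions with no added stimulus; test concentration not given here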
Lefty1 = Lefty1 protein binding to printed compounds – biochemical, small-molecule microarray, 635/667 nm fluorescence, primary screen (AID 1139); conditions: fluorescence 635/667, higher = more signal
[8] = system: wheat germ agglutinin (Triticum aestivum), Alexa647-labelled; assay: Alexa647-WGA lectin binding to printed small molecules – biochemical, small-molecule microarray, 635/667 nm fluorescence, artefact control for SMM control-protein annotation, profiling panel (AID 1140); conditions: WGA-A647 binding, 635 nm fluorescence, higher = more signal;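 further: score merges 667 nm feature emission with signal to noise over triplicate slides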
[9] = target: Luciferin 4-monooxygenase (Photinus pyralis) (UniProt P08659); assay: inhibition of purified Photinus pyralis luciferase – biochemical, luminescence, purified enzyme, 2006 set, primary screen (AID 1141); conditions: purified firefly luciferase, SteadyGlo luminescence, 30 min; higher = more signal, called active from +8 up or from −8 down;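 further: cell-free assay with purified firefly luciferase at 100 ng per well in PBS; test concentration not given here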
Chain of Luciferin 4-monooxygenase (Photinus pyralis) (P08659 whole entry, looked up): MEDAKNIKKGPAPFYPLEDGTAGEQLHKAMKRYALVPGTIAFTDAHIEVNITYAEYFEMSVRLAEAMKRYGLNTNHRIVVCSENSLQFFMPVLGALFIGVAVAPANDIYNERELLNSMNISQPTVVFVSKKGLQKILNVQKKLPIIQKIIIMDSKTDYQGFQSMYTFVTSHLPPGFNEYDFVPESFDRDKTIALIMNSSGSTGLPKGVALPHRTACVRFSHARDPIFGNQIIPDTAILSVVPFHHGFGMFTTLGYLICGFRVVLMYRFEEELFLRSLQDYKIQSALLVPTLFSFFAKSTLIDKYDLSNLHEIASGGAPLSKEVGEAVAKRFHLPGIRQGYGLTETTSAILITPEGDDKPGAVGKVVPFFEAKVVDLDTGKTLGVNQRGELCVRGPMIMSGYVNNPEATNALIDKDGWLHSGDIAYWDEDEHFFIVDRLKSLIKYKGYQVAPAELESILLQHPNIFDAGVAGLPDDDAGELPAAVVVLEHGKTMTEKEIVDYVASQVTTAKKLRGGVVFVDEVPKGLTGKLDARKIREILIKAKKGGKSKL

[10] = system: Wnt5a (protein binding on small-molecule microarray); assay: small molecules binding Wnt5a protein – biophysical, small-molecule microarray, 635/667 nm fluorescence, primary screen (AID 1142); conditions: 635 nm fluorescence, higher = more signal;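 further: fluorescence read at 667 nm with signal to noise per printed feature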
[11] = ATP-based viability of Huh7 replicon cells – cell-based, CellTiter-Glo luminescence, basal, 48 h, cytotoxicity control for HCV replication inhibitor project, primary screen (AID 1143); conditions: higher = more signal, called active from +8 up or from −8 down;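 further: Huh7 hepatoma cells carrying a hepatitis C replication reporter with no stimulus; test concentration not given here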
[12] = Pseudomonas biofilm growth suppression – PAO1 strain, BacTiter-Glo luminescence, LB-PBS, primary screen (AID 1144); conditions: P. aeruginosa PAO1 biofilm, 12 h, higher = more signal
[13] = basal CRE-LacZ reporter activity in PC12 – cell-based, unstimulated, primary screen (AID 1145); conditions: no forskolin, luminescence, 4.5 h, higher = more signal, called active from +8 up or from −8 down
[14] = forskolin-driven CRE-LacZ activity in PC12 – cell-based, CRE-LacZ reporter, forskolin-stimulated, primary screen (AID 1146); conditions: luminescence, 4.5 h, higher = more signal, called active from +8 up or from −8 down;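 further: PC12 cells with 6xCRE LacZ reporter stimulated by forskolin 10 µM; beta-galactosidase reporter signal reflecting CREB driven transcription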
[15] = target: Streptavidin (Streptomyces avidinii) (UniProt P22629); assay: compounds binding control protein streptavidin – biophysical, small-molecule microarray, 635/667 nm fluorescence, artefact control for SMM compound annotation, primary screen (AID 1147); conditions: higher = more signal;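 further: signal reflects streptavidin binding to arrayed compounds as a control protein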
Chain of Streptavidin (Streptomyces avidinii) (P22629 whole entry, looked up): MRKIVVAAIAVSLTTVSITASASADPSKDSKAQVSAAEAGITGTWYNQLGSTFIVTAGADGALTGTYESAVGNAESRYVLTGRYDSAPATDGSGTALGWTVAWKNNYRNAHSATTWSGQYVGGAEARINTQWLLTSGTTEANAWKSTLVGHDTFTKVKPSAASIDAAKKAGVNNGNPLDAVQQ

[16] = probe aInhba binding on compound microarray – biochemical, small-molecule microarray, 635/667 nm fluorescence, primary screen (AID 1148); conditions: higher = more signal;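 further: score merges 667nm spot fluorescence with signal-to-noise for antibody binding to printed compounds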
Torsin-1A (Homo sapiens) [17] = target: Torsin-1A (Homo sapiens) (UniProt O14656); assay: TOR1A wild-type binding on microarray – cell lysate, small-molecule microarray, lysate, 635/667 nm, primary screen (AID 1149); conditions: COS7 hTOR1A-WT lysate, 635 nm fluorescence, higher = more signal
Chain of Torsin-1A (Homo sapiens) (O14656 whole entry, looked up): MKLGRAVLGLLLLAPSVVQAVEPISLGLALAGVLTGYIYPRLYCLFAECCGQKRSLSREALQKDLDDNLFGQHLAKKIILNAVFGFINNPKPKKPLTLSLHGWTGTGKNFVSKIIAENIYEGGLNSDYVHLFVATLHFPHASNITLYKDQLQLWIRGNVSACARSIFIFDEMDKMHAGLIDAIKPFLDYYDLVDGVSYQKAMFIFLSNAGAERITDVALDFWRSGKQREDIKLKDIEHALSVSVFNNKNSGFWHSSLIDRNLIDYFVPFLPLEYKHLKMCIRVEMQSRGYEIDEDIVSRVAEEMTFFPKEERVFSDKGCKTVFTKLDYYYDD

Torsin-1A (Homo sapiens) [18] = target: Torsin-1A (Homo sapiens) (UniProt O14656); assay: torsin A mutant lysate binding on microarrays – cell lysate, small-molecule microarray, COS7 lysate, 635/667 nm fluorescence, primary screen (AID 1150); conditions: COS7 hTOR1A mutant lysate, 635 nm fluorescence, higher = more signal;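 further: score pools 667 nm emission and signal to noise measuring lysate protein binding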
[19] = system: Sonic hedgehog protein (Shh); assay: Sonic hedgehog microarray binding compounds – biochemical, small-molecule microarray, 635/667 nm fluorescence, primary screen (AID 1151); conditions: 635 nm fluorescence, higher = more signal;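 further: Shh protein binding to compounds spotted on small-molecule microarray slides; score combines spot fluorescence intensity with signal-to-noise across triplicate slides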

| Compound | composite z-score [1] | composite z-score [2] | composite z-score [3] | composite z-score [4] | composite z-score [5] | composite z-score [6] | z-score [7] | composite z-score (Lefty1) | composite z-score [8] | z-score [9] | composite z-score [10] | z-score [11] | z-score [12] | z-score [13] | z-score [14] | composite z-score [15] | composite z-score [16] | composite z-score (Torsin-1A (Homo sapiens) [17]) | composite z-score (Torsin-1A (Homo sapiens) [18]) | composite z-score [19] |
| --- | --- | --- | --- | --- | --- | --- | --- | --- | --- | --- | --- | --- | --- | --- | --- | --- | --- | --- | --- | --- |
| COc1ccc([Si](C)(C)[C@H]2[C@H](CCO)O[C@@]3(C(=O)N(Cc4cccc(NC(=O)[C@H](C)O)c4)c4ccccc43)[C@@H]2C)cc1 | 1.75 | 1.15 | 0.598 | 0.83 | 1.11 | 0.684 | -0.598 | 1.23 | 0.23 | -0.208 (inactive) | 0.209 | -7.96 (inactive) | -1.52 (inactive) | 3.1 (inactive) | -0.878 (inactive) | 0.394 | -0.0468 | 0.715 | 0.916 | 1.98 |
| COC(=O)CC=C[C@@H](C)[C@H](OC)c1ccccc1Br | -0.457 | 0.0434 | -0.0378 | -0.47 | 0.209 | 0.182 | 0.688 | 0.0835 | -0.602 | -0.384 (inactive) | -0.0438 | 0.266 (inactive) | 0.189 (inactive) | -0.971 (inactive) | -0.868 (inactive) | -0.112 | -0.128 | 0.258 | 0.466 | 0.153 |
| CC(C)NC(=O)[C@@H]1c2ccccc2C(=O)N(CC23CC4CC(CC(C4)C2)C3)[C@H]1c1ccc(CO)cc1 | 0.526 | 1.23 | 0.417 | 0.973 | 1.35 | 0.615 | 0.689 | 0.822 | 0.298 | 0.892 (inactive) | 0.0678 | -4.06 (inactive) | -2.1 (inactive) | -0.0259 (inactive) | -0.607 (inactive) | 0.969 | 0.0569 | 0.508 | 0.561 | 1.54 |
| CN1C(=O)C2C=CC(C(O)C(c3ccccc3)c3ccccc3)N(NC(=O)OC(C)(C)C)C2C1=O (stereo not given) | 1.88 | 1.18 | 0.666 | 0.973 | 1.03 | 0.0319 | -0.0852 | 0.895 | 1.09 | -0.0519 (inactive) | 0.843 | -0.0027 (inactive) | 0.417 (inactive) | -0.136 (inactive) | 0.0964 (inactive) | 1.68 | 0.72 | -0.05 | 0.848 | -0.587 |
| CCOC(=O)NN=C1C[C@@H](O)[C@@H](O)[C@@H]2[C@@H]3C(=O)N(C[C@@H]4CCCO4)C(=O)[C@@H]3CC[C@@H]12 | 0.193 | 0.329 | 0.295 | 0.216 | 0.306 | 0.436 | 0.39 | 0.344 | 0.386 | -0.439 (inactive) | -0.0127 | 0.0688 (inactive) | 0.139 (inactive) | -0.658 (inactive) | 0.75 (inactive) | 0.293 | -0.0933 | 0.298 | 0.76 | 0.111 |
